Data on five molecules can be found in PubChem BioAssay.

Test [1] concerns PRMT1 (protein arginine N-methyltransferase 1). The experiment in a line: PRMT1 binders on small-molecule microarrays, primary screen, biochemical, small-molecule microarray, 635 nm fluorescence (AID 1088).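 Further: binding of Prmt1 protein to compounds spotted on small-molecule microarray slides.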 The note with it: small-molecule microarray binding, higher = more signal.
Test [2] can be described thus: yeast growth modulation, basal conditions, primary screen, YJM789 clinical isolate, OD600, 24 h (AID 1089).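 Further: growth of clinical yeast isolate S. cerevisiae YJM 789 seeded 1000 cells per well; test concentration not given here.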 The note with it: S. cerevisiae YJM789 growth, higher = more signal, called active from +8 up or from −8 down.
Test [3] can be described thus: fission yeast growth modulation, primary screen, strain 972, OD600, 24 h, no modulator (AID 1090).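 Further: basal condition with compound alone and no growth modifier present; test concentration not given here.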 The note with it: S. pombe 972 growth, higher = more signal, called active from +8 up or from −8 down.
Test [4] is described as follows: S. cerevisiae growth modulation with rapamycin, primary screen, strain BY4716, OD600, 96 h (AID 1091). Further: test concentration not given here. The note with it: higher = more signal, called active from +8 up or from −8 down.
The target in test [5] is Torsin-1A-interacting protein 2 (Homo sapiens) (UniProt Q8NFQ8). In words: LULL1 binders on small-molecule microarray, primary screen, cell lysate, human LULL1 lysate, 635/667 nm fluorescence (AID 1092).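 Further: probe is lysate of COS7 cells overexpressing human LULL1; score merges per-feature 667 nm fluorescence with signal-to-noise.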 The note with it: hLULL1 lysate binding, 635 nm fluorescence, higher = more signal.
Test [6] can be described thus: E. coli growth modulation, two-sided OD650, primary screen, E. coli filamentation project, strain DRC41, 24 h (AID 1093).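 Further: MC1000 strain lacking acrAB efflux and sulA so SOS filamentation is blocked; test concentration not given here.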 The note with it: OD650, 24 h, higher = more signal, called active from +8 up or from −8 down.
The nature of test [7]: small-molecule microarray binders of probe aLefty2, primary screen, biochemical, biotinylated probe, 635/667 nm fluorescence (AID 1094).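 Further: score merges spot fluorescence near 667 nm with spot signal-to-noise ratio.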 The note with it: higher = more signal.
The subject of test [8] is Noggin (protein binding on small-molecule microarray). In words: Noggin binders on small-molecule microarray, primary screen, biochemical, 635/667 nm fluorescence (AID 1095).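 Further: score merges 667 nm feature fluorescence with signal to noise over triplicate slides.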 The note with it: 635 nm fluorescence, higher = more signal.
In test [9] the target is Neurogenic locus notch homolog protein 3 (Homo sapiens) (UniProt Q9UM47). In words: NOTCH3 binders on small-molecule microarray, primary screen, biochemical, 635/667 nm fluorescence (AID 1096). The note with it: NOTCH3 binding, 635 nm fluorescence, higher = more signal.
Test [10] can be described thus: small-molecule microarray binders of probe aEGFR, primary screen, biochemical, biotinylated probe, 635/667 nm fluorescence (AID 1097).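 Further: probe is a biotinylated anti-EGFR antibody binding compounds printed on slides; score combines fluorescence near 667 nm and signal to noise of each spot.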 The note with it: higher = more signal.
Test [11] has as its system Plasmodium falciparum Sir2 (PF13_0152, Sir2A). In words: pfSir2 binders on small-molecule microarrays, primary screen, biochemical, small-molecule microarray, 635 nm fluorescence (AID 1098).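 Further: score merges spot fluorescence intensity with its signal-to-noise ratio.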 The note with it: small-molecule microarray binding, fluorescence 635 nm; higher = more signal.
The nature of test [12]: small-molecule microarray binders of probe aDKK1, primary screen, biochemical, biotinylated probe, 635/667 nm fluorescence (AID 1099).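 Further: score merges 667nm spot fluorescence with signal to noise across triplicate slides; reference of the scale not given here.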 The note with it: higher = more signal.
Test [13] is described as follows: small-molecule microarray binders of probe aCHRDL2, primary screen, biochemical, biotinylated probe, 635/667 nm fluorescence (AID 1100). The note with it: higher = more signal.
Test [14] can be described thus: splicing luciferase reporter signal modulators, primary screen, spliceosome inhibition project, cell-based, HEK293, splice +/- reporter (AID 1101).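 Further: HEK293 cells carrying a splicing-competent luciferase reporter gene; test concentration not given here.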 The note with it: luminescence, 24 h, higher = more signal, called active from +8 up or from −8 down. (A reporter such as luciferase makes a cellular process visible.)
The target of test [15] is Fibroblast growth factor 10 (Homo sapiens) (UniProt O15520). In words: FGF10 binders on small-molecule microarrays, primary screen, biochemical, small-molecule microarray, 635 nm fluorescence (AID 1102). The note with it: FGF10 binding, fluorescence 635 nm, higher = more signal.
Test [16] has as its system glycogen synthase kinase-3 (GSK3A per assay name; protocol says GSK3B). The experiment in a line: GSK3 binders on small-molecule microarrays, primary screen, biochemical, small-molecule microarray, 635 nm fluorescence, GSK3A (AID 1103). Further: the record names both GSK3A and GSK3B. The note with it: small-molecule microarray binding, fluorescence 635 nm; higher = more signal.
Test [17] addresses Epidermal growth factor receptor (Homo sapiens) (UniProt P00533). The experiment in a line: EGFR binders on small-molecule microarrays, primary screen, biochemical, small-molecule microarray, 635 nm fluorescence (AID 1104).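 Further: score merges 667 nm emission intensity with spot signal to noise over triplicate slides.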 The note with it: EGFR binding, higher = more signal.
In test [18] the target is Follistatin-related protein 3 (Homo sapiens) (UniProt O95633). The experiment in a line: FSTL3 binders on small-molecule microarrays, primary screen, biochemical, small-molecule microarray, 635 nm fluorescence (AID 1105).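 Further: score merges emission near 667 nm and signal to noise per printed spot across three slides.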 The note with it: FSTL3 binding, higher = more signal.
Test [19] has as its target Dickkopf-related protein 1 (Homo sapiens) (UniProt O94907). In words: DKK1 binders on small-molecule microarrays, primary screen, biochemical, small-molecule microarray, 635 nm fluorescence scan (AID 1106).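 Further: score merges emission near 667 nm with signal to noise over three replicate slides.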 The note with it: DKK1 binding, higher = more signal.
The subject of test [20] is Inhibin beta A chain (activin A). In words: INHBA (activin A) binders on microarrays, primary screen, biochemical, small-molecule microarray, 635 nm fluorescence scan (AID 1107).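 Further: mouse activin A protein probed at 4.33 µg/mL on printed slides; score merges bound-protein fluorescence near 667 nm with spot signal-to-noise.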 The note with it: small-molecule microarray binding, higher = more signal.

The structures appear in SMILES notation. Calls of active or inactive are those of the source.

Chain of Follistatin-related protein 3 (Homo sapiens) (O95633 whole entry, looked up): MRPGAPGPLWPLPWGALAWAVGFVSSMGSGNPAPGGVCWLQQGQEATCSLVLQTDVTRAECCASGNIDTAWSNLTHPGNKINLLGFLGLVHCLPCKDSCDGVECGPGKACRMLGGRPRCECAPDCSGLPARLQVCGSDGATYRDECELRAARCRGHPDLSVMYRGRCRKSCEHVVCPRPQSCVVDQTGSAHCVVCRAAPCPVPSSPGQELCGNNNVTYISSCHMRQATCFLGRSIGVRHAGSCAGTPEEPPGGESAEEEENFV
Chain of Epidermal growth factor receptor (Homo sapiens) (P00533 whole entry, looked up): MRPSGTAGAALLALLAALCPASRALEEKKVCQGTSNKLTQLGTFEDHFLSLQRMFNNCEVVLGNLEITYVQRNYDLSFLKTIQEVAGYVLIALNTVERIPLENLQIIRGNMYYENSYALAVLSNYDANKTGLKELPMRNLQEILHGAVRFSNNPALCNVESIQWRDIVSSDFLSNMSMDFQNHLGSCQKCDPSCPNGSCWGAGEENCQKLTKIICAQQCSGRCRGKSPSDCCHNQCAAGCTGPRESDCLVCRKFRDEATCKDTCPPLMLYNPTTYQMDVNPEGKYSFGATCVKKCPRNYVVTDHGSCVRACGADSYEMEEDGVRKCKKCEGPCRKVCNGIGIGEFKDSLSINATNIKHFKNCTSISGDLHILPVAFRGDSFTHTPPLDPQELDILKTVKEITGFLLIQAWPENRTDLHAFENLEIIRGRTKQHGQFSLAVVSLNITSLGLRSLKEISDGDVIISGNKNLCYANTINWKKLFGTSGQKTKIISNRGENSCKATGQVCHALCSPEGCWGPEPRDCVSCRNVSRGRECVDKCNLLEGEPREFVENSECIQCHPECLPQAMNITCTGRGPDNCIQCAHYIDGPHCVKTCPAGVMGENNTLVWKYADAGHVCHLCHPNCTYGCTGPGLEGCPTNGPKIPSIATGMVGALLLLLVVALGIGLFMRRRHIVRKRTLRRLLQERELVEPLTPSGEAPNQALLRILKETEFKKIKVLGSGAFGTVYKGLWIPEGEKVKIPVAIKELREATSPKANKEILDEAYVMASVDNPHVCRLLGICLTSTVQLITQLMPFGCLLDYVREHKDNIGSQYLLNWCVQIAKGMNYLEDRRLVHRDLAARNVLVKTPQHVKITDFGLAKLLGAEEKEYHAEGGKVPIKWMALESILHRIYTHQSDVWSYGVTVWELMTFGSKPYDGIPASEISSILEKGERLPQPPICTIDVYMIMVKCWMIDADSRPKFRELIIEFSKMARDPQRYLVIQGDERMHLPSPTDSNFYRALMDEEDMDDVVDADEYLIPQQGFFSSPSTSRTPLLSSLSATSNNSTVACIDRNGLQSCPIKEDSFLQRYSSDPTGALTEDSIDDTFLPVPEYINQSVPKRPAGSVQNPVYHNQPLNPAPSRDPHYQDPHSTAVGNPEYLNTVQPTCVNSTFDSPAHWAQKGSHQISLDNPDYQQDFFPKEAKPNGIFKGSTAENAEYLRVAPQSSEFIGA
Chain of Torsin-1A-interacting protein 2 (Homo sapiens) (Q8NFQ8 whole entry, looked up): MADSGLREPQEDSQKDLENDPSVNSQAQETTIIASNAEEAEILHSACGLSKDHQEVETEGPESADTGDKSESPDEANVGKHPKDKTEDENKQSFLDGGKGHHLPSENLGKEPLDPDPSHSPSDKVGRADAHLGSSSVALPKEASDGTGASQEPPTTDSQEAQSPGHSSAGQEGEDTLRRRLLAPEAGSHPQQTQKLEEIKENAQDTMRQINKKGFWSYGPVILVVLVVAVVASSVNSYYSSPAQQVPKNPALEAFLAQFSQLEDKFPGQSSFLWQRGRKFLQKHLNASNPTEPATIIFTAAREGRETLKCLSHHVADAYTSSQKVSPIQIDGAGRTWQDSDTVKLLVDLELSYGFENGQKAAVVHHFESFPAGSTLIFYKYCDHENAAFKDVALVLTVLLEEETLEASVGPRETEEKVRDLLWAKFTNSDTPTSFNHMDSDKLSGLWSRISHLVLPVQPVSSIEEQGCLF
Chain of Neurogenic locus notch homolog protein 3 (Homo sapiens) (Q9UM47 whole entry, looked up): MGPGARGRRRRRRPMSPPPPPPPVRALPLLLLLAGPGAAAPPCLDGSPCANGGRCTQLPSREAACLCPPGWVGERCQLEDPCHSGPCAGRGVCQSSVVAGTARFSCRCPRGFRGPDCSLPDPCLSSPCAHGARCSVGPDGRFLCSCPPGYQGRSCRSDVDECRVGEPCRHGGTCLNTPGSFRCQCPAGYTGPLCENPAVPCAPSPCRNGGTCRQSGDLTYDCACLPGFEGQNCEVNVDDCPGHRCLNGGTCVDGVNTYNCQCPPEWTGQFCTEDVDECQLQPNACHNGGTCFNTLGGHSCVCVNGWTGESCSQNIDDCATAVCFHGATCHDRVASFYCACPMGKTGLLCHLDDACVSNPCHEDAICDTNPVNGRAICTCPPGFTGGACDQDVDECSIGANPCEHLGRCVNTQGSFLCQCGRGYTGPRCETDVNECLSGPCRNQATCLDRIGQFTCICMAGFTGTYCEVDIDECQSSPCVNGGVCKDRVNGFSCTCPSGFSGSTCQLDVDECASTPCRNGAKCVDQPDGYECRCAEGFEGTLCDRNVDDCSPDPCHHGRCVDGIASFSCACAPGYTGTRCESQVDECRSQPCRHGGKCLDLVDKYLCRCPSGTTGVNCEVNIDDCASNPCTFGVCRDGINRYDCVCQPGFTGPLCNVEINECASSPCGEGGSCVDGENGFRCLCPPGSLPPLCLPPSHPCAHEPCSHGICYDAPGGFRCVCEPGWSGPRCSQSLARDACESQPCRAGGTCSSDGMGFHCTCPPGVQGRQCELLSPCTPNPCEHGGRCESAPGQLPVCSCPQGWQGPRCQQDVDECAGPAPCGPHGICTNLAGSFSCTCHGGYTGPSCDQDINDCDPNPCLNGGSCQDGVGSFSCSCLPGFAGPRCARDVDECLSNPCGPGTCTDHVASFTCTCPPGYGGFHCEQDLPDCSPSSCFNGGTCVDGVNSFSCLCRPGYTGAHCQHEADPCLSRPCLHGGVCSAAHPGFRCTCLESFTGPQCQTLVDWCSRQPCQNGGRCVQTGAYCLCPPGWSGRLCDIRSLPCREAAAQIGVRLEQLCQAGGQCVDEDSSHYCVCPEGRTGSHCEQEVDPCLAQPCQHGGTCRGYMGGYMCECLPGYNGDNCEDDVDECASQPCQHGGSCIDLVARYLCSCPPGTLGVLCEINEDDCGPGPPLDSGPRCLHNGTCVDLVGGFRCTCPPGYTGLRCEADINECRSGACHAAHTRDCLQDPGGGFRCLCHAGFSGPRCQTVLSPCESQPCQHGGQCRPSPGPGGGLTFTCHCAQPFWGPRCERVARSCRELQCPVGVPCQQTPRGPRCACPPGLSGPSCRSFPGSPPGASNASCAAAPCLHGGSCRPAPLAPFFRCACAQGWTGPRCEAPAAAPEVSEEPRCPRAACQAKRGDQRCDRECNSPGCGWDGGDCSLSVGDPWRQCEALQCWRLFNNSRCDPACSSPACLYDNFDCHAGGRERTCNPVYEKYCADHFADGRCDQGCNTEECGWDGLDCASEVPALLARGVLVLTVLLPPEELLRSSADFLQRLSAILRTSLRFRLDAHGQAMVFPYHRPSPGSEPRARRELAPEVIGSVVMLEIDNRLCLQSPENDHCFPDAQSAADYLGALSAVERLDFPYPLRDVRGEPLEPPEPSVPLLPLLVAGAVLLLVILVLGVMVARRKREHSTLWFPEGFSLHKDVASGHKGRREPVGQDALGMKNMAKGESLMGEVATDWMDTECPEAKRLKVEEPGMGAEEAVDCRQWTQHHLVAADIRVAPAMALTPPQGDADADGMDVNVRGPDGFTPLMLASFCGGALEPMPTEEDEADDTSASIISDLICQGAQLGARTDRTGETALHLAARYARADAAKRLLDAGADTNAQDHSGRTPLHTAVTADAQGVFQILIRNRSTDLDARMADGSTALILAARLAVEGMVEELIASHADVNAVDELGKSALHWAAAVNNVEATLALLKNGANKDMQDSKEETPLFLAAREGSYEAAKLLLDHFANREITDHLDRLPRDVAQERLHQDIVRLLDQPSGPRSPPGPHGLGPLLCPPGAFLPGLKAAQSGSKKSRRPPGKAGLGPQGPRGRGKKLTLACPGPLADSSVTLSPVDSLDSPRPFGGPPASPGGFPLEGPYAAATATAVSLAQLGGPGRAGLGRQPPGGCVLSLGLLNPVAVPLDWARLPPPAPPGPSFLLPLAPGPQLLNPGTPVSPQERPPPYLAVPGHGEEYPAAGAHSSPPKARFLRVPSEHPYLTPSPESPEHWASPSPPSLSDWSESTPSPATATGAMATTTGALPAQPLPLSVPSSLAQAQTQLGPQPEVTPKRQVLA
Chain of Fibroblast growth factor 10 (Homo sapiens) (O15520 whole entry, looked up): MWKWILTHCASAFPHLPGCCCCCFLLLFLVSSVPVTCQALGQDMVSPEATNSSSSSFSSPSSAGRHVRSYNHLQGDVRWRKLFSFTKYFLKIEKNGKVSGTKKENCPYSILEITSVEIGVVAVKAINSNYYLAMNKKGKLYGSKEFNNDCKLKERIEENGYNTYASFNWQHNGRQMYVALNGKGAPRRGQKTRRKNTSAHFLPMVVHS
Chain of Dickkopf-related protein 1 (Homo sapiens) (O94907 whole entry, looked up): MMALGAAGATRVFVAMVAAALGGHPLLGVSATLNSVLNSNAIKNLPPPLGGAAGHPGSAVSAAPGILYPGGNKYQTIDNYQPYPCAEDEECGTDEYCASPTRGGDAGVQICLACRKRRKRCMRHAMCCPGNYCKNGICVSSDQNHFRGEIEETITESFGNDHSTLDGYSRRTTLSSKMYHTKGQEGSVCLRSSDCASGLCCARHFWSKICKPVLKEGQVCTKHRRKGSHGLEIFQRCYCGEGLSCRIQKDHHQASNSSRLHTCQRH

As to `C=CCN1C(=O)[C@@]2(O[C@@H](CCO)[C@H]([Si](C)(C)c3ccc(OC)cc3)[C@H]2C)c2cc(NC(C)=O)ccc21`, the composite z-score was 1.15 in test [1]; 1.96 in test [5]; -0.0231 in test [7]; 1.23 in [8]; 0.725 in [9]; 0.118 in [10]. Moreover, the composite z-score in test [11] is 0.463; in test [12] it was -0.155; in [13], -0.255; in test [15], 1.08; in test [16], 1.16; in test [17], 0.363. The composite z-score in test [18] was 1.44; in test [19], 1.29; in test [20] it was 0.314. Further, the z-score is 0.0173 (inactive) in [2]; -1.67 (inactive) in test [3]; -0.741 (inactive) in [4]; -0.203 (inactive) in test [6]; -1.17 (inactive) in [14].
Take `O=C(NCc1ccccc1)[C@@H]1c2ccccc2C(=O)N(Cc2cc(F)cc(C(F)(F)F)c2)[C@H]1c1ccc(CO)cc1`: the composite z-score in [1] is 1.49; in test [5] it was 2.82; in test [7], -0.103; in [8], 0.561; in test [9], 0.791; in test [10], 0.021. Also, the composite z-score in test [11] was 1.09; in test [12], 0.125; in test [13], 0.519; in [15], 0.29; in test [16] it was 0.243; in [17], -0.0881. Besides, the composite z-score in [18] is 0.588; in test [19] it was -0.0135; in test [20] it was 0.517. Also, the z-score in test [2] is 0.314 (inactive); in test [3] it was 0.252 (inactive); in test [4] it was -0.319 (inactive); in test [6], 0.387 (inactive); in test [14] it was -0.945 (inactive).
Consider `COc1ccc([Si](C)(C)[C@@H]2[C@@H](CCn3cc([C@H](O)c4ccccc4)nn3)O[C@]3(C(=O)N(C)c4ccccc43)[C@H]2C)cc1`, for which the composite z-score is 0.384 in [1]; 1.96 in [5]; -0.166 in test [7]; -0.133 in test [8]; -0.0523 in test [9]; -0.0828 in test [10]. Moreover, the composite z-score in test [11] is 0.839; in test [12], -0.202; in [13], 0.28; in test [15], 0.0782; in test [16], 0.11; in test [17] it was 0.0033. The composite z-score in test [18] was -0.291; in [19], 0.0052; in test [20] it was 0.283. Also, the z-score in test [2] was -0.842 (inactive); in test [3], 0.324 (inactive); in test [4] it was -0.112 (inactive); in [6], -0.036 (inactive); in test [14], 0.0848 (inactive).
As to `COc1ccc(C#Cc2ccc3c(c2)[C@]2(C(=O)N3)[C@H](C(=O)N3CCc4cc(OC)c(OC)cc4C3)[C@H]3C(=O)O[C@H](c4ccccc4)[C@H](c4ccccc4)N3[C@@H]2c2ccc(OCCO)cc2)cc1`, the composite z-score in test [1] was 1.55; in test [5], 2.51; in [7], -0.0728; in [8], 1.48; in test [9] it was 1.17; in test [10] it was 0.102. The composite z-score is 1.07 in test [11]; -0.029 in [12]; -0.13 in test [13]; 1.29 in [15]; 1.27 in [16]; 0.504 in test [17]. For the same molecule, the composite z-score was 1.08 in [18], 0.671 in test [19] and 0.0787 in test [20]. Also, the z-score in test [2] was 3.09 (inactive); in test [3] it was 2.07 (inactive); in test [4], 6.17 (inactive); in [6] it was 1.9 (inactive); in test [14], 0.8 (inactive).
`O=c1cccc(-c2cccc3ccccc23)o1`: the composite z-score in test [1] is -0.106; in [5], 0.877; in test [7] it was 0.303; in test [8], -0.364; in test [9] it was -0.107; in [10], -0.2. Also, the composite z-score was 1.06 in [11]; 0.849 in test [12]; 1.23 in [13]; -0.52 in [15]; -0.274 in test [16]; -1.18 in test [17]. Further, the composite z-score is -0.218 in test [18], -0.951 in test [19] and 1.46 in test [20]. The z-score in test [2] was -5.22 (inactive); in test [3], -13.3 (active); in [4] it was 4.08 (inactive); in test [6], 1.48 (inactive); in [14] it was 0.873 (inactive).
